Laboratory results taken from PubChem BioAssay.
Activity calls are given as the source filed them. Unless noted, how the calls were made is not given here.

Tests used:
[1] = A549 cell viability effects, profiling panel, calcein-AM fluorescence, 48 h, basal (AID 1162); details: higher = more signal; further: test concentration not given here
[2] = adipocyte viability effects, profiling panel, cell-based, 3T3-L1 adipocytes, calcein-AM fluorescence, 48 h, basal (AID 1163); details: 3T3-L1 adipocytes viability, higher = more signal; further: test concentration not given here
[3] = HepG2 cell viability effects, profiling panel, calcein-AM fluorescence, 48 h, basal (AID 1164); details: higher = more signal; further: test concentration not given here
[4] = MM1S cell viability effects, profiling panel, calcein-AM fluorescence, 48 h, basal (AID 1165); details: higher = more signal;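 further: viability of MM1S multiple myeloma cells under basal unstimulated conditions; test concentration not given here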
[5] = basal RPMI8226 viability, no added stimulus, profiling panel, cell-based, calcein-AM fluorescence, 48 h, PK04 Diversity Set (AID 1166); details: RPMI8226 myeloma viability, higher = more signal;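 further: cells grown under basal conditions without added stimulus; test concentration not given here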
[6] = basal HepG2 mitochondrial membrane potential changes, profiling panel, cell-based, JC-1 fluorescence, 24 h, 100 nL compound (AID 1167); details: higher = more signal; further: test concentration not given here
[7] = basal 3T3-L1 adipocyte mitochondrial potential changes, profiling panel, cell-based, JC-1 fluorescence, 3T3-L1 adipocytes, 24 h, 100 nL compound (AID 1168); details: JC-1 mitochondrial fluorescence, higher = more signal, called active from +8 up or from −8 down; further: test concentration not given here
[8] = basal RPMI8226 mitochondrial membrane potential changes, profiling panel, cell-based, JC-1 fluorescence, 24 h, 100 nL compound (AID 1169); details: RPMI8226 myeloma, JC-1 mitochondrial potential fluorescence, higher = more signal; further: test concentration not given here
[9] = basal MM1S mitochondrial membrane potential changes, profiling panel, cell-based, JC-1 fluorescence, 24 h, 100 nL compound (AID 1170); details: higher = more signal; further: test concentration not given here
[10] = A549 lung cancer cell viability effects, profiling panel, resazurin fluorescence, 24 h, PK04 Diversity Set (AID 1171); details: higher = more signal, called active from +8 up or from −8 down; further: test concentration not given here
[11] = HepG2 liver cancer cell viability effects, profiling panel, resazurin fluorescence, 24 h, PK04 Diversity Set (AID 1172); details: higher = more signal; further: test concentration not given here
[12] = basal S. cerevisiae growth modulation, no modifier, primary screen, OD600, strain BY4716, 24 h, basal condition (AID 1173); details: OD600, 24 h, higher = more signal, called active from +8 up or from −8 down
[13] = MM1S myeloma cell viability, profiling panel, resazurin fluorescence, basal, 24 h, PK04 Diversity Set (AID 1174); details: higher = more signal, called active from +8 up or from −8 down;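 further: MM1S multiple myeloma cell line; test concentration not given here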
[14] = target: Dihydroorotate dehydrogenase (quinone), mitochondrial (Plasmodium falciparum (isolate 3D7)) (UniProt Q08210); experiment: PfDHODH enzyme inhibitors, primary screen, biochemical, C-terminal His tag, absorbance 600 nm (AID 1175); details: DCIP absorbance 600 nm, higher = more signal, called active from +8 up or from −8 down;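 further: recombinant parasite enzyme with a five histidine tag at its C terminus; test concentration not given here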
[15] = P. aeruginosa biofilm formation inhibitors, primary screen, strain PAO1, LB-PBS medium, absorbance 600 nm (AID 1176); further: test concentration not given here; details: P. aeruginosa PAO1 growth/biofilm, A600, 12 h; higher = more signal
[16] = S. cerevisiae RM11-1a growth modifiers, primary screen, strain RM11-1a, OD600, basal, 24 h (AID 1177); details: OD600, 24 h, higher = more signal, called active from +8 up or from −8 down;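 further: cultures grown under basal conditions with no added stressor; test concentration not given here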
[17] = E. coli acrAB mutant growth effects, primary screen, E. coli filamentation inducers, strain DRC39, OD650, 24 h (AID 1178); details: higher = more signal, called active from +8 up or from −8 down;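 further: growth measured as culture turbidity by optical density at 650 nm; test concentration not given here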
[18] = E. coli acrAB mutant growth effects, primary screen, E. coli filamentation inducers, strain DRC39, OD650, 48 h (AID 1179);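 further: screen aims at cell division blockers that make cells filament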; details: E. coli DRC39 delta-acrAB growth, higher = more signal, called active from +8 up or from −8 down
[19] = RPMI8226 myeloma cell viability, profiling panel, resazurin fluorescence, basal, 24 h, PK04 Diversity Set (AID 1180); details: higher = more signal;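 further: RPMI8826 multiple myeloma cell line at 5000 cells per well; test concentration not given here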
[20] = target: E3 ubiquitin-protein ligase XIAP (Homo sapiens) (UniProt P98170); experiment: XIAP binders, primary screen, biophysical, small-molecule microarray, fluorescence 635 nm (AID 1181); details: small-molecule microarray binding, higher = more signal;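 further: score merges 667 nm emission and signal to noise over triplicate slides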
E3 ubiquitin-protein ligase XIAP (Homo sapiens), sequence (P98170 whole entry, looked up): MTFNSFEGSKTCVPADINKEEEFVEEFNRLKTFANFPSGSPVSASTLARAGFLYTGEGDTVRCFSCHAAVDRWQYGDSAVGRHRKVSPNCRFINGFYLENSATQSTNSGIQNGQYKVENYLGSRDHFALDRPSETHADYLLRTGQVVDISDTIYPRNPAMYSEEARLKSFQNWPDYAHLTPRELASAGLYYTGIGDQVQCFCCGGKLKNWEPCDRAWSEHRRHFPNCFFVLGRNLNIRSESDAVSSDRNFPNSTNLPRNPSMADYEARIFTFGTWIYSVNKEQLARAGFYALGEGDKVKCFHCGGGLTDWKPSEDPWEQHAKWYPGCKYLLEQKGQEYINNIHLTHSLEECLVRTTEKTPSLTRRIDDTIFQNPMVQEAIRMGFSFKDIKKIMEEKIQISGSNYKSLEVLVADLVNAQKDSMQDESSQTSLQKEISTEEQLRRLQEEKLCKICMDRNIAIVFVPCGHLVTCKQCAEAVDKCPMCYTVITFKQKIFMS

Dihydroorotate dehydrogenase (quinone), mitochondrial (Plasmodium falciparum (isolate 3D7)), sequence (Q08210 whole entry, looked up): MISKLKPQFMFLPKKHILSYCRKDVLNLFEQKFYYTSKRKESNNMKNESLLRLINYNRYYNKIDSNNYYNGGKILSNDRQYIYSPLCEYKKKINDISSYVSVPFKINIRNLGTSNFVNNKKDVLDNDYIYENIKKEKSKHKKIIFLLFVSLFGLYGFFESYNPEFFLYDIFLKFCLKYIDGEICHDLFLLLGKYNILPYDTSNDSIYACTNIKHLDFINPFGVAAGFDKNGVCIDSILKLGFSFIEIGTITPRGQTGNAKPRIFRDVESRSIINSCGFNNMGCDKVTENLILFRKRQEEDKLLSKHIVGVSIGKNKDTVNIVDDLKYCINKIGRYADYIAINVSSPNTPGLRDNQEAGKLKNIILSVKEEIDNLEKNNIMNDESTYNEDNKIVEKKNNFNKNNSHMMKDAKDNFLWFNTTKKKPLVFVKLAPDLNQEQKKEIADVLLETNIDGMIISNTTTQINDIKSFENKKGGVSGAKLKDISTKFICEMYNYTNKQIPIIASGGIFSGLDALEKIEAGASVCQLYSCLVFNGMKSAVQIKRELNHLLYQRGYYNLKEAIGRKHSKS

Row | Compound | z-score [1] | z-score [2] | z-score [3] | z-score [4] | z-score [5] | z-score [6] | z-score [7] | z-score [8] | z-score [9] | z-score [10] | z-score [11] | z-score [12] | z-score [13] | composite z-score [14] | z-score [15] | z-score [16] | z-score [17] | z-score [18] | z-score [19] | composite z-score [20]
1 | C=CCC(OC(C)=O)[C@@H]1[C@@H](N(Cc2ccc(-c3cccc(C(F)(F)F)c3)o2)C(=O)c2ccc(-c3ccccc3)cc2)c2cc(OCCCO)ccc2N1C(=O)c1ccc2ccccc2n1 (stereo not given in full) | -0.157 | 0.585 | -0.474 | 0.0887 | 0.458 | 2.07 | -0.572 (inactive) | 0.378 | -0.0621 | 0.264 (inactive) | -0.0845 | 1.59 (inactive) | 0.328 (inactive) | -0.32 (inactive) | 0.857 (inactive) | 0.859 (inactive) | -0.347 (inactive) | -0.302 (inactive) | -0.556 | -0.152
2 | [N-]=[N+]=NCc1ccccc1C[C@@]1(C(=O)NCc2ccccc2)N=C(c2ccc(OCCCO)cc2)O[C@@H]1c1ccccc1N=[N+]=[N-] | 0.0629 | -1.67 | -0.236 | -2.78 | -3.5 | 0.917 | 0.898 (inactive) | -1.11 | -1.24 | -0.0617 (inactive) | 0.279 | 0.85 (inactive) | -0.806 (inactive) | 0.805 (inactive) | 1.39 (inactive) | 1.49 (inactive) | 0.423 (inactive) | -0.335 (inactive) | -0.686 | -0.11
3 | CCCC[C@@H]1C[C@H]1[C@@H](NC(=O)c1cccs1)c1ccc(C(F)(F)F)cc1 | -1.36 | -0.249 | -0.655 | -0.771 | -1.47 | -1.04 | -1.23 (inactive) | 0.404 | -0.917 | 0.724 (inactive) | -0.117 | 1.95 (inactive) | -0.6 (inactive) | 0.322 (inactive) | 0.771 (inactive) | 1.83 (inactive) | -0.82 (inactive) | -0.734 (inactive) | -0.601 | 0.0408
4 | O=C1NC(=O)C2C1C=CC(C(O)c1cccc3ccccc13)N2Nc1ccc(Cl)cc1Cl (stereo not given) | -2.6 | -0.132 | -2.76 | -3.71 | -4.17 | -4.07 | -1.1 (inactive) | -0.962 | -0.213 | -0.993 (inactive) | -2.01 | -4.99 (inactive) | -1.66 (inactive) | 0.847 (inactive) | 0.875 (inactive) | 0.981 (inactive) | -0.693 (inactive) | -0.726 (inactive) | -1.84 | 0.351
5 | [N-]=[N+]=Nc1ccccc1C[C@]1(C(N)=O)N=C(c2ccc(OCCCO)cc2)O[C@H]1c1ccccc1N=[N+]=[N-] | -1.47 | 1.32 | -1.84 | -2.29 | -3.48 | -1.04 | -0.981 (inactive) | -1.21 | -0.825 | -1.36 (inactive) | -0.0314 | -2.88 (inactive) | -1.55 (inactive) | -0.398 (inactive) | -0.193 (inactive) | -0.315 (inactive) | 0.892 (inactive) | -0.142 (inactive) | -1.64 | -0.248
6 | COCCOC(=O)N1C(=O)[C@@]2(c3cc(C#CC4(O)CCCCCC4)ccc31)[C@H](c1ccc(O)cc1)N1[C@H](c3ccccc3)[C@H](c3ccccc3)OC(=O)[C@H]1[C@@H]2C(=O)NC[C@H](O)c1ccccc1 | 0.121 | 0.266 | -0.31 | -1.49 | -3.49 | -2.3 | -1.27 (inactive) | -1.15 | -0.715 | 0.0025 (inactive) | 0.267 | 0.31 (inactive) | -1.45 (inactive) | 0.658 (inactive) | 1.29 (inactive) | 0.657 (inactive) | 0.157 (inactive) | -0.105 (inactive) | -1.62 | 0.367
7 | C[N+](C)(C)CCCC[C@@H]1NC(=O)[C@H]2C[C@@H](C(=O)NCCCCCCN)[C@@H](c3ccc(O)cc3)N2C1=O | 0.811 | 0.629 | 0.38 | -1.39 | 0.135 | 1.28 | 0.367 (inactive) | -0.0466 | 0.596 | 0.169 (inactive) | -0.132 | 0.252 (inactive) | 0.99 (inactive) | 0.302 (inactive) | -0.515 (inactive) | 1.18 (inactive) | -0.231 (inactive) | -0.185 (inactive) | 0.976 | -0.0286
8 | CCOc1cc(C(O)C2C=CC3C(=O)N(c4ccccc4)C(=O)C3N2Nc2ccc(C#N)cc2)ccc1O (stereo not given) | -0.403 | -0.958 | 0.264 | -1.49 | -1.01 | -2.67 | -1.55 (inactive) | 0.674 | -0.443 | -0.883 (inactive) | -1.79 | -0.0687 (inactive) | -1.71 (inactive) | 0.45 (inactive) | 0.888 (inactive) | 0.093 (inactive) | -0.523 (inactive) | -0.245 (inactive) | -1.4 | -0.0438
9 | COc1cc(OC)c(C(O)C2C=CC3C(=O)N(c4ccccc4)C(=O)C3N2Nc2ccccc2)cc1Br (stereo not given) | 1.84 | -1.48 | 0.0936 | 0.251 | -0.562 | -2.11 | -0.602 (inactive) | 0.292 | -0.761 | 0.439 (inactive) | 0.222 | -11 (active) | -1.14 (inactive) | 0.593 (inactive) | 0.475 (inactive) | 0.378 (inactive) | -1.05 (inactive) | -0.163 (inactive) | -1.52 | 0.0967
